# In PubChem BioAssay (NCATS):
# “And” between values parts separate entries of the source, which are not always exact repeats. Equal entries are not always repeated. Inconclusive results are not listed. The source made the active and inactive calls. Unless noted, calls come from the whole dose curve; as a rule, active = well fitted curve in the direction sought with a large enough effect; inconclusive = small, poorly fitted or top-dose-only effect, or another doubt; inactive = no such curve, though single readings can be large or run the other way.
# Legend:
# [1] = target: T1, Hexokinase-4 (Homo sapiens) + Glucokinase regulatory protein (Homo sapiens) (UniProt P35557+Q14397); assay: qHTS assay for inhibitors of recombinant human GCK-GKRP interaction: Diaphorase-coupled assay (AID 743205); conditions: G6PDH/diaphorase resorufin fluorescence; series mostly up to 57.5 µM
# Description: (§1) Glucokinase (GCK) is a glucose sensor in hepatocytes and pancreatic beta-cells. Hepatic GCK is regulated by glucokinase regulatory protein (GKRP), which is predominantly localized to the liver. GKRP binds to GCK inhibiting its activity in the fasting state while in the presence of glucose the GKRP is displaced. There is an additional layer of regulation by fructose 1-phosphate and fructose 6-phosphate, which inhibit and enhance the GCK-GKRP interaction, respectively. GCK plays a role in glucose homeostasis and there is an interest in the development of strategies to activate GCK to lower blood glucose levels in type 2 diabetes. To date the majority of effort has focused on direct activation of GCK and the assays developed herein look to activate GCK by inhibiting its binding to GKRP. […]
# 2 uL of substrate (columns 1-48) are dispensed into Greiner, black solid-bottom 1536-well assay plates. […] Following addition of compound and a 20 minute incubation, 1 uL of enzyme mix (GST-GCK, FLAG-GKRP and diaphorase) is added to columns 1, 2, 4-48 and 1 uL of no enzyme mix (FLAG-GKRP and diaphorase) is added to column 3 and the fluorescent product resorufin generated from resazurin was monitored on a Viewlux (PerkinElmer, Shelton, CT, USA) with excitation at 525 nm and emission at 590 nm in kinetic mode where the plate was read every minute for 30 minutes. […]
# [2] = target: T1, Hexokinase-4 (Homo sapiens) + Glucokinase regulatory protein (Homo sapiens); assay: qHTS assay for inhibitors of recombinant human GCK-GKRP interaction: ADP-Glo assay (AID 743206); conditions: ADP-Glo luminescence, 60 min, 0% = vehicle-only wells with enzyme present; series mostly up to 76.9 µM;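 note: plate controls were DMSO plus enzyme for no effect and no enzyme for full effect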
# Description: as §1, with “diabetes.” for “diabetes. To date the majority of effort has focused on direct activation of GCK and the assays developed herein look to activate GCK by inhibiting its binding to GKRP.”
# 2 uL of 15 nM GST-GCK and 15 nM FLAG-GKRP proteins with 2 uM S6P (columns 1-2, 4-48; Millipore, Billerica, MA) are dispensed into Greiner, white solid-bottom 1536-well assay plates; columns 3 receive buffer without GCK as a control for maximum inhibition. […] The amount of ADP is then quantified by the ADP-Glo Kit (Promega, Madison, WI). First, 2 uL of the first kit reagent is added, and the reaction is incubated for 45 minutes; then, 4 uL of the second kit reagent are added and the reaction is incubated for 30 minutes at which time the luminescence is read on a Viewlux plate reader (Perkin-Elmer, Waltham, MA). […]
# [3] = target: T1, Hexokinase-4 (Homo sapiens) + Glucokinase regulatory protein (Homo sapiens); assay: qHTS assay for inhibitors of recombinant human GCK-GKRP interaction: HTRF assay (AID 743207); conditions: recombinant GCK-GKRP HTRF binding, 60 min, with sorbitol-6-phosphate; series mostly up to 57.5 µM;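 note: 0% = DMSO with GCK present and -100% = DMSO wells lacking GCK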
# Description: as §1
# 3 uL of 5 nM GST-GCK and 5 nM FLAG-GKRP proteins with 2 uM S6P (columns 1-2, 4-48; Millipore, Billerica, MA) are dispensed into Greiner, white solid-bottom 1536-well assay plates; columns 3 receive buffer without GCK as a control for maximum inhibition. […] Plates were read on an Envision plate reader (PerkinElmer, Shelton, CT, USA) with excitation at 320 nm and dual-wavelength detection at the Fret donor wavelength (615 nm) and the FRET acceptor wavelength (665 nm).
# [4] = qHTS Assay for Identifying Gametocytocidal Compounds (AID 743244); note: potency is the fitted concentration of half-maximal effect;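 for max response: % is set by controls: 0 for no effect and ±100 for the full control effect; actives lower the fluorescent signal which means gametocytes are killed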; conditions: P. falciparum 3D7 stage III-V gametocytes, alamarBlue, 72 h; max response: stronger effect = lower value
# In short: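 Using 20,000 stage III–V 3D7 gametocytes per well, compounds were incubated 72 h under 37 °C/5% CO2. Viability was then assessed by 24 h alamarBlue reduction, measured fluorometrically at 525/598 nm.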
# [5] = qHTS profiling of the MIPE4 collection as inhibitors of Plasmodium falciparum (3D7) proliferation (AID 743344; call rule not given here;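 note: scaled between DMSO vehicle wells and 0.29 µM artemisinin as full inhibition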); conditions: P. falciparum 3D7 in erythrocytes, SYBR Green DNA fluorescence, 72 h; at 28.5 µM (top of the series)
# In short: (§2)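 Parasite DNA was quantified by SYBR Green I fluorescence (ex 485, em 535 nm) after overnight lysis in saponin/Triton buffer at room temperature. Cultures at 0.3% parasitemia and 2.5% hematocrit were first exposed to compound for 72 h at 37 C; signals were normalised to artemisinin (0.29 uM) and vehicle wells.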
# [6] = qHTS profiling of the MIPE4 collection as inhibitors of Plasmodium falciparum (DD2) proliferation (AID 743345; call rule not given here); conditions: P. falciparum Dd2 in erythrocytes, SYBR Green DNA, 72 h; at 28.5 µM (top of the series)
# In short: as §2
# [7] = qHTS profiling of the MIPE4 collection as inhibitors of Plasmodium falciparum (DD2) proliferation (Rep 2) (AID 743346; call rule not given here); conditions: P. falciparum Dd2 in erythrocytes, SYBR Green DNA, 72 h; at 28.5 µM (top of the series)
# In short: as §2
# [8] = qHTS profiling of the MIPE4 collection as inhibitors of Plasmodium falciparum (HB3) proliferation (AID 743347; call rule not given here;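 note: plate controls were DMSO vehicle wells for no effect and artemisinin wells for full effect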); conditions: P. falciparum HB3 in erythrocytes, SYBR Green DNA, 72 h; at 28.5 µM (top of the series)
# In short: as §2
# T1 sequence (P35557 whole entry, looked up): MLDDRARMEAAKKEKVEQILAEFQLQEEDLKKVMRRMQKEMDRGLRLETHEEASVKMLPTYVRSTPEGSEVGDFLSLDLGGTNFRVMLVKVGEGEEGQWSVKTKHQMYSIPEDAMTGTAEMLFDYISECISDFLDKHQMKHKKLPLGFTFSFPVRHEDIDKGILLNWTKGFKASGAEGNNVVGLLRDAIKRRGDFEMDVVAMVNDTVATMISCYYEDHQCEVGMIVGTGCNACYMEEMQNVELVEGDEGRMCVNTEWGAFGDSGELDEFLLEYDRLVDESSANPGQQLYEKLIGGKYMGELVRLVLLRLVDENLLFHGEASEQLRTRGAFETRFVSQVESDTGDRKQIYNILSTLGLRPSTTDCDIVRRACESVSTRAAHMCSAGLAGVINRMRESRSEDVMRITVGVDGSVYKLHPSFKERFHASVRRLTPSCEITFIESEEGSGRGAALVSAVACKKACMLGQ
# T1 sequence (Q14397 whole entry, looked up): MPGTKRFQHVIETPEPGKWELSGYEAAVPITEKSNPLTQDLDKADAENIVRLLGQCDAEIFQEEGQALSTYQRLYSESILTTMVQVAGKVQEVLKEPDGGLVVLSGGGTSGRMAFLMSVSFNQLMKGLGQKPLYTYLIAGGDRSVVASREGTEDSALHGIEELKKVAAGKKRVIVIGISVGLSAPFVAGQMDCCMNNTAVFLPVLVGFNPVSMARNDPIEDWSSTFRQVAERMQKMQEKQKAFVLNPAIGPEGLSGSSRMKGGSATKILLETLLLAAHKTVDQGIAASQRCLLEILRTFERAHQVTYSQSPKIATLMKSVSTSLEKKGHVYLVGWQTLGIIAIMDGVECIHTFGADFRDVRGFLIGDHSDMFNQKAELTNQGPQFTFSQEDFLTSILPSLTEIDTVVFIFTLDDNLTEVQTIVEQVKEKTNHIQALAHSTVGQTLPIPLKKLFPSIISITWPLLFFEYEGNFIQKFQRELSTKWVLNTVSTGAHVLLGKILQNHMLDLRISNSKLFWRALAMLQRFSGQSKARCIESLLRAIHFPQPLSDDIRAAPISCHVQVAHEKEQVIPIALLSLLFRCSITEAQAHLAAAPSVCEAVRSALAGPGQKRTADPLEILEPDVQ
compound,measurement,setting,value
CN[C@H]1CC[C@@H](c2ccc(Cl)c(Cl)c2)c2ccccc21,outcome,[1],inactive
same,outcome,[2],inactive
same,outcome,[3],inactive
NCCCC(=O)O,outcome,[1],inactive
same,outcome,[2],inactive
same,outcome,[3],inactive
CN=C(NC)NCc1ccccc1,max response,[4],13.1% (inactive)
CCCCc1cc2c(=O)c(C(=O)OC)c[nH]c2cc1OCc1ccccc1,max response,[4],5.7% (inactive)
C=C1CC2C3CCC4=CC(=O)C=C[C@]4(C)[C@@]3(F)[C@@H](O)C[C@]2(C)[C@@]1(O)C(=O)COC(C)=O (stereo partly drawn),max response,[4],-3.67% (inactive)
Cc1ccccc1CNc1ncnc2c1ncn2[C@@H]1O[C@H](CO)[C@@H](O)[C@H]1O,max response,[4],-9.34% (inactive)
CCCCCCCCCCCCCCCC(=O)OC[C@H](O)[C@H]1OC(=O)C(O)=C1O,max response,[4],0.191% (inactive)
CN[C@@H]1CCc2[nH]c3ccc(C(N)=O)cc3c2C1,max response,[4],-0.658% (inactive)
CCCC(=O)N1CCCN(c2nc(N)c3cc(OC)c(OC)cc3n2)CC1,max response,[4],16.2% (inactive)
CO[C@H]1C[C@H](O[C@H]2[C@H](C)O[C@@H](O[C@@H]3/C(C)=C/C[C@@H]4C[C@@H](C[C@]5(C=C[C@H](C)[C@@H](C6CCCCC6)O5)O4)OC(=O)[C@@H]4C=C(C)[C@@H](O)[C@H]5OC/C(=C\C=C\[C@@H]3C)[C@]54O)C[C@@H]2OC)O[C@@H](C)[C@@H]1O,max response,[4],-11.6% (inactive)
O=C(O)c1ccccc1[O-].O=C(O)c1ccccc1[O-].[Zn+2],max response,[4],3.06% (inactive)
CS(=O)(=O)Nc1cc2occ(NC=O)c(=O)c2cc1Oc1ccccc1,max response,[4],-2.7% (inactive)
O=C(Nc1ccc(/C=C/c2ccc(NC(=O)c3cc(S(=O)(=O)O)c4cccnc4c3O)cc2S(=O)(=O)O)c(S(=O)(=O)O)c1)c1cc(S(=O)(=O)O)c2cccnc2c1O,max response,[4],-6.63% (inactive)
CCN(CC)CCOC(=O)c1ccc(N)cc1Cl,max response,[4],-6.93% (inactive)
O=P(O)(O)OC(CO)CO,max response,[4],10.5% (inactive)
CC(=O)OCC(=O)[C@@]1(O)[C@H](C)C[C@H]2[C@@H]3C[C@H](F)C4=CC(=O)C=C[C@]4(C)[C@H]3[C@@H](O)C[C@@]21C,max response,[4],-15.2% (inactive)
CCC(CN)CC(C)CCNCC(O)CNCC(C)CC(CC)CN (stereo not drawn),max response,[4],-11% (inactive)
COc1ccnc(CS(=O)c2nc3cc(OC(F)F)ccc3[nH]2)c1OC (stereo not drawn),max response,[4],-13.5% (inactive)
NCCCC[C@H](NC(=O)[C@@H]1CCCN1C(=O)[C@@H]1CSSC[C@H](N)C(=O)N[C@@H](Cc2ccc(O)cc2)C(=O)N[C@@H](Cc2ccccc2)C(=O)N[C@@H](CCC(N)=O)C(=O)N[C@@H](CC(N)=O)C(=O)N1)C(=O)NCC(N)=O,max response,[4],-14.9% (inactive) and -14.7% (inactive)
O=P(O)(O)C(Sc1ccc(Cl)cc1)P(=O)(O)O,max response,[4],17.7% (inactive)
CSCC[C@H](NC(=O)[C@H](Cc1ccc(OS(=O)(=O)O)cc1)NC(=O)[C@@H](N)CC(=O)O)C(=O)NCC(=O)N[C@@H](Cc1c[nH]c2ccccc12)C(=O)N[C@@H](CCSC)C(=O)N[C@@H](CC(=O)O)C(=O)N[C@@H](Cc1ccccc1)C(N)=O,max response,[4],-12.2% (inactive) and 15% (inactive)
CCOC(=O)COc1ccc2c(C)c(CCN(CC)CC)c(=O)oc2c1,max response,[4],15% (inactive)
C[N+](C)(CCCCCC[N+](C)(C)C1c2ccccc2-c2ccccc21)C1c2ccccc2-c2ccccc21,max response,[4],-0.956% (inactive)
CCOC(=O)Nc1ccc2c(c1)N(C(=O)CN(C)C)c1ccccc1CC2,max response,[4],6.79% (inactive)
Cn1nnnc1SCC1=C(C(=O)O)N2C(=O)[C@@H](NC(=O)[C@H](OC=O)c3ccccc3)[C@H]2SC1,max response,[4],10.2% (inactive)
CCOC(=O)Cc1cccc(-c2cc(CCCCCCc3ccc(O[C@H]4O[C@H](COC(C)=O)[C@@H](OC(C)=O)[C@H](OC(C)=O)[C@@H]4OC(C)=O)c(-c4cccc(CC(=O)OCC)c4)c3)ccc2O[C@H]2O[C@H](COC(C)=O)[C@@H](OC(C)=O)[C@H](OC(C)=O)[C@@H]2OC(C)=O)c1,max response,[4],-24.7% (inactive)
COc1ccc(CCNCC(O)COc2cccc(C)c2)cc1OC (stereo not drawn),max response,[4],11.3% (inactive)
Cc1[nH]cnc1C[C@H]1CCc2c(C)c3ccccc3n2C1=O,max response,[4],6.9% (inactive)
C=CCNC1=C2C[C@@H](C)C[C@H](OC)[C@H](O)[C@@H](C)/C=C(\C)[C@H](OC(N)=O)[C@@H](OC)/C=C\C=C(/C)C(=O)NC(=CC1=O)C2=O,Potency,[4],2.82 µM (active)
O=C1C(c2[nH]c3ccc(S(=O)(=O)O)cc3c2O)=Nc2ccc(S(=O)(=O)O)cc21,max response,[4],-2.9% (inactive) and 36.3% (inactive) and 37.5% (inactive)
CCCC(=O)O[C@]1(C(=O)COC(=O)CC)[C@@H](C)C[C@H]2[C@@H]3CCC4=CC(=O)C=C[C@]4(C)[C@@]3(F)[C@@H](O)C[C@@]21C,max response,[4],-15.1% (inactive)
c1ccc2c(CCC3CCNCC3)c[nH]c2c1,max response,[4],-9.29% (inactive)
CCCOc1ccc2nc(NC(=O)OC)sc2c1,max response,[4],-5% (inactive)
CCCCCC(O)/C=C/C=O (stereo not drawn),max response,[4],-0.932% (inactive)
COc1cc(C[C@@H]2NCCc3cc(O)c(O)cc32)cc(OC)c1OC,max response,[4],-17.1% (inactive)
O=C(Cn1cnnn1)N[C@@H]1C(=O)N2C(C(=O)O)=C(CSc3nncs3)CS[C@H]12,max response,[4],1.4% (inactive) and 3.1% (inactive)
NCCCC[C@H](NC(=O)[C@@H]1CCCN1C(=O)[C@@H]1CSSC[C@H](N)C(=O)N[C@@H](Cc2ccccc2)C(=O)N[C@@H](Cc2ccccc2)C(=O)N[C@@H](CCC(N)=O)C(=O)N[C@@H](CC(N)=O)C(=O)N1)C(=O)NCC(N)=O,max response,[4],-4.07% (inactive)
COc1cc([C@@H]2c3cc4c(cc3C(O[C@@H]3O[C@@H]5COC(c6cccs6)O[C@H]5[C@H](O)[C@H]3O)C3COC(=O)[C@@H]32)OCO4)cc(OC)c1O (stereo partly drawn),max response,[4],-13.4% (inactive)
CC(CC(c1ccccc1)c1ccccc1)NC(C)(C)C (stereo not drawn),max response,[4],-8.24% (inactive)
O=S(=O)(O)Oc1ccc(C(c2ccc(OS(=O)(=O)O)cc2)c2ccccn2)cc1,max response,[4],4.73% (inactive)
CCOc1ccc(N=C(C)Nc2ccc(OCC)cc2)cc1,max response,[4],-5.06% (inactive)
CC(=O)NC[C@H]1CN(c2ccc(N3CCSCC3)c(F)c2)C(=O)O1,"parasite growth, % of DMSO control",[5],91.5%
same,"parasite growth remaining, % of DMSO control (lower = more inhibition)",[6],103%
same,"parasite growth, % of control (lower = inhibition)",[7],186%
same,"growth, % of control",[8],110%
N[C@@H](C(=O)N[C@H]1C(=O)N2C(C(=O)O)=C(Cl)CC[C@H]12)c1ccccc1,"parasite growth, % of DMSO control",[5],101%
same,"parasite growth remaining, % of DMSO control (lower = more inhibition)",[6],100%
same,"parasite growth, % of control (lower = inhibition)",[7],78.4%
same,"growth, % of control",[8],104%
